# Results taken from the supplement of paper PMC3334620.
# Whole data set: some 33,000 sequences, median “E-score (-0.5 to 0.5)” near -0.013, cut for the highest 2% near 0.3. Only a selection was taken, and the highest values are over-represented in it overall.
# Molecular target: T1, Msn1 (UniProt P22148)
# T1 sequence: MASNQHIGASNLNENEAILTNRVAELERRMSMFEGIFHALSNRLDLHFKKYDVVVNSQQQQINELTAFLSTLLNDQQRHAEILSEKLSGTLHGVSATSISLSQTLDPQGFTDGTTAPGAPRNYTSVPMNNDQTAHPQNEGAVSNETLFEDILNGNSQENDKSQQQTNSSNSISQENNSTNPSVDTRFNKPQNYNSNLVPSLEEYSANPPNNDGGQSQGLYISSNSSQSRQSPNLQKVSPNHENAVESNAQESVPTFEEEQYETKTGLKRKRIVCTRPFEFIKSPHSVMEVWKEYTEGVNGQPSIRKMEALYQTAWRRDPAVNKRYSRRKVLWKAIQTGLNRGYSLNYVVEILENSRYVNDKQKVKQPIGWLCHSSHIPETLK
# Assay: PBM E-score (8-mer binding enrichment) (E-score (-0.5 to 0.5)); higher = stronger / more preferred TF binding
# Conditions: protein concentration: 200 nM; construct: GST-full length
# Experimental: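 Universal 'all 10-mer' protein binding microarrays (Agilent AMADID 015681) probed with GST-tagged S. cerevisiae TFs (full-length or DBD) made by in vitro transcription/translation (PURExpress), about 100-200 nM. Bound TF was detected with fluorescent anti-GST. Each ungapped 8-mer (which stands for itself and its reverse complement) is scored by the PBM enrichment score (E-score), a modified Wilcoxon-Mann-Whitney statistic from -0.5 to +0.5, computed with the Universal PBM Analysis Suite. Scale: above 0.35 generally sequence-specific binding.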
row,Sequence,PBM E-score
1,GGACTCAC,-0.116
2,AGATGTCA,0.309
3,CACAAATC,0.0687
4,CAGAAAGC,-0.0396
5,ATAATGTC,0.427
6,AAGTACAT,0.356
7,AGGATACG,-0.105
8,TCTGTCCA,0.363
9,CGAGTTGA,0.0114
10,ACTGTCCC,0.127
11,CTATGACC,-0.0237
12,CGTCCTGA,0.102
13,ATGTCATC,0.341
14,CGCCAGCG,-0.278
15,AGCGCATA,0.034
16,TCCTTGCA,0.0515
17,GTTAGAAA,-0.0269
18,ACAGACAA,0.44
19,AGAAATGG,-0.076
20,ATGTCCTC,0.481
21,GCCGGTAA,0.146
22,CACGACAA,0.256

row,Sequence,PBM E-score
1,ACGTGTCG,0.0594
2,GGGGACCA,-0.223
3,CTAAGTCC,-0.0602
4,ATCCGAAG,0.0243
5,ACGGTTCT,-0.0415
6,GCCGCCTA,-0.173
7,CCCCAATA,-0.122
8,AATCGAAT,0.047
9,CAGTACAA,0.262
10,CCGGCTCC,-0.269
11,GAAATGCC,0.00283
12,CACGGACG,0.175
13,GCGGTCCC,-0.188
14,TACAAACA,0.301
15,AGTGGACG,0.212
16,GTCAGGAA,0.0369
17,ACCCGTCC,-0.0862
18,CTCAGGAC,0.243
19,TCCGGAGA,0.0632
20,CCTGTCTA,0.143
21,TAGTTTGA,0.113
22,CGTTTGAC,0.12

row,Sequence,PBM E-score
1,CTTCGGGA,0.15
2,GCTTGTCA,0.209
3,GACGTCAA,-0.00044
4,CACATGTA,0.121
5,ACACGGAA,0.166
6,ATAAGACA,0.264
7,CGAATGTA,-0.00301
8,CGTCTGCA,0.0663
9,AAAACCAG,0.152
10,AAATGTCG,0.412
11,ACTAATCA,0.152
12,GCAAATAA,0.0601
13,GAATGTCA,0.373
14,ACTGAGCT,-0.0939
15,GCAGAGCC,-0.149
16,CTGCTCAA,0.0116
17,AGAGACAC,0.177
18,TGACATCA,0.257
19,CTCCAGTA,0.057
20,CGATGCAC,-0.295
21,GCGGTACA,0.0441
22,ACATTTTG,0.34

row,Sequence,PBM E-score
1,GTCCTAAC,0.36
2,GGAGTTAA,0.0335
3,ATAGAGCG,-0.0637
4,AAATATGT,0.37
5,AAATTGTT,0.143
6,ATGTCTGC,0.286
7,CAGTGTCC,0.348
8,ACACATGT,0.238
9,CCGATTGC,0.104
10,CACATTTA,0.15
11,GCTTTCGA,-0.175
12,CCAGCCCC,-0.304
13,ACAAATTC,0.306
14,ACTGAAGC,-0.0558
15,ACACATTC,0.11
16,AGTTCGCC,0.00171
17,CTGTCTCA,0.087
18,AATGTCTC,0.463
19,CCTAGACA,0.0613
20,ATCTCCGC,-0.208
21,CATATGAC,0.143
22,TCAGACAA,0.367

row,Sequence,PBM E-score
1,AACACGCC,-0.12
2,CCAACGGC,-0.132
3,ATTGGAAG,-0.0559
4,AACATTCA,-0.0503
5,AGGTCCCC,-0.299
6,CGGGCAGC,-0.122
7,CTATGTTC,0.103
8,ATCCTTGA,-0.0979
9,AAAGCGAT,0.00359
10,CGGTCCTA,-0.185
11,CATGTCCG,0.436
12,GCGGATCA,-0.116
13,TGCGGACA,0.427
14,ACATATTG,0.321
15,CTTTGGAC,0.262
16,CTTGTCTA,0.324
17,GAAATGTA,0.245
18,GACAAATA,0.483
19,CTGTCCGC,0.114
20,GCTTGAAC,0.187
21,ATTAGTCA,0.0896
